From PubChem BioAssay AID624273 (Broad Institute, 2012) come the findings set out here.

The campaign covered roughly 1,000 compounds. About 230 (23%) were called active. About 1% were inconclusive and are not listed. No rule for the calls is given here. This is one part of the list. Entries with a potency or affinity are not part of this list.

In this test the target is Long-chain-fatty-acid--AMP ligase FadD28 (Mycobacterium tuberculosis (strain ATCC 25618 / H37Rv)) (UniProt P9WQ59). The experiment in a line: inhibitors of FadD28 bisubstrate probe binding, dose response, biochemical, fluorescence polarization, cherry-pick (AID 624273). The following applies: series mostly up to 50 µM. A general note: Polarisation of emitted light reports the rotation of a fluorescent probe.
Chain of Long-chain-fatty-acid--AMP ligase FadD28 (Mycobacterium tuberculosis (strain ATCC 25618 / H37Rv)) (P9WQ59 whole entry, looked up): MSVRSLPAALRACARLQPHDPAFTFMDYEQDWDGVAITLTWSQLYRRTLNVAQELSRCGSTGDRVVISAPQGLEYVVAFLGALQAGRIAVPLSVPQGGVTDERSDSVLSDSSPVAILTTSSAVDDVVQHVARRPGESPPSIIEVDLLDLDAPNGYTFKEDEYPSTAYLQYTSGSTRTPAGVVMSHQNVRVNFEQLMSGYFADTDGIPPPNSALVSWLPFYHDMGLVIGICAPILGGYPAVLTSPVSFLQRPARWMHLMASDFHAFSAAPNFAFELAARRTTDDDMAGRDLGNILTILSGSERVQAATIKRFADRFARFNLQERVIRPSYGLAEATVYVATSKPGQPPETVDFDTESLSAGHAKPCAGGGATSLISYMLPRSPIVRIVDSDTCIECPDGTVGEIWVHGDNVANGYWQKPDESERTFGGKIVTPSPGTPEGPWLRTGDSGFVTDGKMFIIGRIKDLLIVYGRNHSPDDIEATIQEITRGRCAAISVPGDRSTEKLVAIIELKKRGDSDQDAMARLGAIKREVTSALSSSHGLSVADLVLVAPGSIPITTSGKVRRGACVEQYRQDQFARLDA
Take `Cc1nn(C(=O)c2ccco2)c(C)c1Br`: the outcome was inactive.

As to `Cc1cc(NC(=O)Nc2cccc3ccccc23)no1`, the result was inactive. In the case of `COc1ccc2nc(-c3ccc(F)cc3)sc2c1`, the call was inactive.

For `Cc1ccc(C(=O)NN2C(=O)/C(=C/c3cccn3C)SC2=S)cc1`, the call was inactive. Next, `O=C(NC(=S)NCc1nc2ccccc2[nH]1)c1ccccc1F`: “inactive”; `C=CCSc1nc(=O)n2cccc(C)c2n1`: “inactive”; `c1ccc(-c2cnn3c(-c4ccccc4)c(-c4ccccc4)nc3n2)cc1`: “inactive”. The entry for `O=C(COc1ccccc1-c1ccccc1)NCc1cccc(Cl)c1` is “inactive”. The entry for `COc1ccc(CNCCc2ccc3c(c2)OCO3)cc1Br` is “inactive”; for `CC(C)c1ccc(NC(=O)CCCC(=O)NCCc2ccccc2)cc1` it is “inactive”; for `CC(C)(C)c1ccc(NC(=O)C(=O)C2C(=O)Nc3ccccc32)cc1` (centres undefined) it is “inactive”. Take `COC(=O)c1c(N(S(C)(=O)=O)S(C)(=O)=O)sc2c1CCN(c1ncc(C(F)(F)F)cc1Cl)C2`: the result was inactive. As for `CCOC(=O)C1=C(C)OC(N)=C(C#N)C1c1cc(F)ccc1F` (centres undefined), the call was inactive. Next, `Cc1cc(C)n2nc3nc(N4CCCC4)nc(-c4ccccc4)c3c2n1`: “inactive”; `CC(=O)NN1C(=O)/C(=C\c2ccc(Br)o2)SC1=S`: “inactive”. Next, `O=C(CSc1nc2ccsc2c(=O)n1Cc1ccc(C(=O)O)cc1)NCc1ccco1`: “inactive”; `Cc1nn(CCc2nn[nH]n2)c2nc(-c3ccc(C4CCCCC4)cc3)cc(C(F)(F)F)c12`: “inactive”; `O=C(CSc1nc2ccccc2[nH]1)NC1CCCc2ccccc21` (centres undefined): “inactive”. The entry for `CCOC(=O)c1[nH]nc2c1C(=O)N(CC)C2=O` is “inactive”. Consider `Cc1cc(-n2c(C)cc(C(=O)COc3ccc(F)c(F)c3)c2C)no1`, for which the outcome was inactive. Next, `COc1ccc(OCC(=O)NNC(=O)C(=O)N2CCCC2)cc1`: “inactive”; `COc1ccc(S(=O)(=O)N(C)C[C@H]2Oc3ccc(NC(=O)Nc4ccc5c(c4)OCO5)cc3C(=O)N([C@H](C)CO)C[C@@H]2C)cc1`: “inactive”; `O=C(CSc1nnc(CNC(=O)C23CC4CC(CC(C4)C2)C3)n1-c1ccccc1)Nc1ccc(F)cc1`: “inactive”. As to `CCCCCCCCCCCCC(=O)CCCCC(=O)O`, the compound was called inactive. In the case of `COc1ccc(OC)c(NC(=O)c2nnn(CCc3ccccc3)c2N)c1`, the compound was classed as inactive. Next, `O=C(Nc1ccc(Cc2ccncc2)cc1)C1CCC(N2C(=O)C3C4C=CC(C4)C3C2=O)CC1` (centres undefined): “inactive”.

For `COc1ccc(CN2CCC(C(=O)Nc3ccc(Oc4cccnc4)cc3)CC2)c(C)c1C`, the compound was classed as inactive.

For the compound `COc1ccc(N2CC(C(=O)Nc3cccnc3)CC2=O)cc1` (centres undefined), the compound was called inactive. For `O=C(COc1ccccc1)Nc1ccc(CN2CCCCC2)cc1`, the compound was called inactive.

With `COc1ccc(N(CC(=O)NC2CCCCC2)C(=O)CCC(=O)Nc2nc(C)cs2)cc1`, the result was inactive. Next, `CCOC(=O)CSc1nc(C)c2ccccc2n1`: “inactive”; `CCOC(=O)c1ccc(Nc2cc(C)nc(-c3ccccc3O)n2)cc1`: “inactive”; `CCOC(=O)c1ccc(NS(=O)(=O)c2ccc3c(c2)NC(=O)CCS3)cc1`: “inactive”. The entry for `COc1cc2[nH]c(Cl)c([N+](=O)[O-])c2cc1OC` is “inactive”; for `CCC1CCC(C(=O)NNC(=O)c2cc(-c3ccco3)[nH]n2)CC1` (centres undefined) it is “inactive”; for `CCOC(=O)C1CCCN(C(=O)c2cc(Nc3ccc(OC)c(OC)c3)nc3ccccc23)C1` (centres undefined) it is “inactive”. For `CCOC(=O)C1CCCN(C(=O)C2c3ccccc3Oc3ccccc32)C1` (centres undefined), the call was inactive. The entry for `CCCCc1c(O)nc(SCC(=O)N2CCOCC2)n(-c2ccc(OC)cc2)c1=O` is “inactive”.

For the compound `CCOc1ccc(-c2nnc(SCC(=O)N3CCCC3)o2)cc1`, the outcome was inactive.

With `Cn1c(=O)c2c(ncn2Cc2ccc(Cl)cc2)n(C)c1=O`, the compound was called inactive.

As to `COc1ccc2c(C)cc(SCC(=O)N(C)C3CCS(=O)(=O)C3)nc2c1` (centres undefined), the compound was classed as inactive.

Turning to `Cc1ccccc1Nc1ccc([N+](=O)[O-])cn1`, the call was inactive. Next, `O=C(COC(=O)c1ccccc1NC(=O)c1ccco1)Nc1ncc(Cl)cc1Cl`: “inactive”; `Cn1ccc(C(=O)NC(=S)Nc2ccc([N+](=O)[O-])cc2O)n1`: “inactive”; `COc1ccc(C(=O)NNC(=O)C(=O)N2CCCCC2)cc1OC`: “inactive”. The entry for `Cc1ccccc1CS(=O)(=O)Cc1ccc(C(=O)NCc2ccco2)o1` is “inactive”. Next, `O=C(NCc1n[nH]c(=S)n1-c1ccccc1)c1ccco1`: “inactive”. As for `O=C(Cn1c(=O)oc2ccccc21)Nc1cccc(Cl)c1`, the outcome was inactive. `COc1cccc(C(=O)NCc2ccccc2OC)c1`: the result was inactive. The entry for `CC(=O)c1cccc(NC(=O)COC(=O)c2ccccc2C)c1` is “inactive”; for `COc1ccccc1NC(=O)Nc1cccc(C)n1` it is “inactive”. Turning to `COc1ccc(C(=O)COC(=O)CNS(=O)(=O)c2ccc(C)cc2)cc1`, the outcome was inactive.

`COc1cccc(NCc2cc(=O)oc3cc(-c4ccccc4)c(O)cc23)c1`: the call was inactive.

As for `COC(=O)c1cc2oc(C)cc2n1CC(=O)N(C)c1ccccc1`, the call was inactive. The entry for `CCOC(=O)Cn1cc(C(=O)c2ccco2)c2ccccc21` is “inactive”. Next, `COc1ccc(-c2cc(C)no2)cc1S(=O)(=O)N(C)c1cccc(C)c1`: “inactive”; `COc1ccccc1C(=O)COC(=O)c1nc2nc(C)cc(C)n2n1`: “inactive”. Next, `CCCSC1=N/C(=C\C=C\c2ccco2)C(=O)S1`: “inactive”; `COc1cccc(NC(=O)Cn2nnc(C(=O)Nc3ccccc3)c2N)c1`: “inactive”. For the compound `CC(C)(C)NC(=O)Cn1nnc(-c2ccccc2Cl)n1`, the call was inactive. The entry for `COc1ccc(OC)c(NC(=O)NNC(=O)c2cc3occc3[nH]2)c1` is “inactive”; for `COc1ccc(CC(=O)OCC(=O)NC(=O)NC23CC4CC(CC(C4)C2)C3)cc1` it is “inactive”; for `Cc1ccc(NC(=O)CN(C)C(=O)c2cc(-c3ccco3)nc3ccccc23)cc1` it is “inactive”. Next, `CCc1nc(C)cn1S(=O)(=O)c1cc(C)c(OC)c(C)c1C`: “inactive”. Next, `Cc1cccc(OCC(=O)N2CCN(C(=O)Cc3ccccc3)CC2)c1`: “inactive”.

For `COc1cccc(OCCn2cc(/C=N/NC(=O)c3ccncc3)c3ccccc32)c1`, the outcome was inactive. Next, `COc1cc(/C=N/NC(=O)Cn2nc([N+](=O)[O-])cc2C)cc(Br)c1OCc1ccccc1`: “inactive”. As to `COc1ccc2c(c1OC)C(=O)N1C2SC(C)(C)[C@H]1C(=O)NCCCOC(C)C` (some centres undefined), the compound was classed as inactive. Next, `Cc1cccc(-n2c(O)c(C=NCCCN3CCOCC3)c3ccccc3c2=O)c1`: “inactive”; `Nc1ccccc1C#Cc1ccc([N+](=O)[O-])cc1`: “inactive”; `Cc1cccnc1C(NC(=O)C1CCN(CCCc2ccccc2)CC1)c1ccc(Cl)cc1` (centres undefined): “inactive”. The entry for `CON(C)C(=O)c1ccccc1N(C)C(=O)OC(C)(C)C` is “inactive”.

Consider `CC1CCN(S(=O)(=O)c2ccc(NC(=O)Cn3nnc(-c4ccccc4F)n3)cc2)CC1`, for which the compound was called inactive.

Consider `O=C(CSc1nnc(Cc2ccccc2)o1)c1ccc2c(c1)OCO2`, for which the compound was classed as inactive. Next, `O=C(CSc1ccc(-c2nc3ccccc3[nH]2)cn1)Nc1ccc(S(=O)(=O)NC2CC2)cc1`: “inactive”; `Cc1ccc(C)c(OCCC(=O)OCC(=O)Nc2cccc(S(=O)(=O)N3CCCC3)c2)c1`: “inactive”. Next, `Cc1ccc(NC(=O)COC(=O)c2cccc(S(=O)(=O)N3CCCCCC3)c2)cc1`: “inactive”; `CC(Sc1nnc(CNc2cccc3ccccc23)n1-c1ccccc1)C(=O)N/N=C/c1ccco1` (centres undefined): “inactive”.

For `Cc1cc(C)c2sc(N(CCCN(C)C)C(=O)c3ccc(S(=O)(=O)N4CCCc5ccccc54)cc3)nc2c1`, the call was inactive. The entry for `CC1(C)Oc2ccc3ccc(=O)oc3c2/C(=C/O)C1=O` is “inactive”; for `COc1ccc(C2NC3=C(CCC3)C3(C#N)C4(N=C(N)C23C#N)OCCO4)cc1` (centres undefined) it is “inactive”; for `O=C(Cc1ccc(Cl)cc1)Nc1ccc(N2CCN(C(=O)c3ccco3)CC2)c(Cl)c1` it is “inactive”.

For the compound `Cc1nn(-c2ccccc2)c(Cl)c1/C=N/NC(=O)c1cccnc1`, the compound was classed as inactive. Next, `CCOC(=O)c1c(C)nc2sc3c(=O)n(-c4ccc(C(C)=O)cc4)cnc3c2c1-c1ccc(OC)cc1`: “inactive”; `C=CCOc1ccc(C2OC34CCCCC3C(C#N)(C#N)C2(C#N)C(=N)O4)cc1` (centres undefined): “inactive”. Next, `N/C(CSc1ccc(Cl)cc1)=N\NC(=O)c1ccncc1`: “inactive”; `Cc1c(NC(=O)c2ccc3ncccc3c2)c(=O)n(-c2ccccc2)n1C`: “inactive”; `COC(=O)c1cc(C)nc2c1C(=O)C(=O)C=C2N1CCOCC1`: “inactive”. As to `Cc1ccc(OCCC(=O)OCC(=O)c2c(N)n(CC(C)C)c(=O)n(C)c2=O)cc1`, the compound was classed as inactive.

With `CCC(=O)c1cccc(-c2ccccc2)c1CC`, the outcome was inactive. Regarding `COc1ccc(CN(C)C(=O)c2ccc(OCC(=O)Nc3cccc(C(F)(F)F)c3)c(OC)c2)c(OC)c1`, the result was inactive. Take `COc1cc(OC)c(C2=NOC(C(=O)Nc3c(C)n(C)n(-c4ccccc4)c3=O)C2)cc1Cl` (centres undefined): the compound was called inactive. Next, `CCCCOc1ccc(Nc2cc(Cl)ccc2C(=O)O)cn1`: “inactive”; `N#CCC(=O)Nc1ccc(C(=O)OCC(=O)Nc2cccc(C(F)(F)F)c2)cc1`: “inactive”; `Cc1ccc(NC(=O)CN2C(=O)S/C(=C/c3ccc(-c4cc(C(=O)O)ccc4C)o3)C2=O)cc1C`: “inactive”. The entry for `O=C(NCc1ccccc1)C1=C[C@@H](c2ccc(C(F)(F)F)cc2)C[C@@H](OCCCCO)O1` is “inactive”; for `NC(Cc1ccc(C(F)(F)F)cc1)c1csc(NC(=O)Nc2ccccc2Cl)n1` (centres undefined) it is “inactive”; for `Cc1onc(C(=O)N2CCC(C(N)=O)CC2)c1-c1ccccc1Cl` it is “inactive”. The entry for `COc1cc(NC(=O)C2CCN(S(=O)(=O)c3ccc(Cl)cc3)CC2)ccc1-n1cnnn1` is “inactive”. Turning to `CSc1cccc(CN2CCC(CCC(=O)NC3CC3)CC2)c1`, the compound was called inactive.

Take `S=c1nc(-c2ccco2)[nH][nH]1`: the compound was classed as inactive. Next, `COc1ccc(OC)c(-n2c(-c3cc(-c4ccco4)[nH]n3)n[nH]c2=S)c1`: “inactive”. Next, `Cc1nnc(NC(=O)C2CC(=O)N(c3ccc4c(c3)OCCO4)C2)s1` (centres undefined): “inactive”; `COc1ccc(C2(CNC(=O)C(c3ccccc3)c3ccccc3)CCOCC2)cc1OC`: “inactive”.
